Measurements reported in PubChem BioAssay.
Results filed as inconclusive are left out. The source made the active and inactive calls. Cut-off read from the data, not from the text of the source, unless noted: active = response above about 15%; inactive = the rest.

How the values were obtained:
[1] = rapamycin-like changes in RPL19A-GFP expression – cell-based, S. cerevisiae, multiplex flow cytometry, primary screen (AID 1862; in the data active = percent of DMSO control GFP below about 86%;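 note: lower values mimic rapamycin by blocking the RPL19A rise seen in DMSO cells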); settings: S. cerevisiae RPL19A-GFP strain, flow cytometry fluorescence, 3 h; at 10 µM; stronger effect = lower value
[2] = TOR pathway GLN3 branch reporter MEP2-GFP changes – S. cerevisiae, multiplex flow cytometry, primary screen (AID 1867;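 active = GFP response, as percent of the DMSO control, above the screen-wide mean plus 3 SD, about 139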;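 note: median GFP channel fluorescence of barcode-gated MEP2-GFP cells measured by flow cytometry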); settings: S. cerevisiae MEP2-GFP strain, 3 h, at 10 µM, stronger effect = higher value, 100% means same as DMSO wells
[3] = TOR pathway RTG branch CIT2 reporter changes – S. cerevisiae, GFP fusion, multiplex flow cytometry, primary screen (AID 1870;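 active = percent response above a set limit, the screen-wide mean plus 3 SD, cut at about 130% in these data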;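 note: barcoded CIT2-GFP strain pooled with four other GFP strains with rapamycin as positive control; median GFP fluorescence per well over plate mean of DMSO wells so 100% = DMSO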); settings: S. cerevisiae CIT2-GFP expression, 3 h, at 10 µM, stronger effect = higher value
[4] = TOR pathway LAP4-GFP level changes – S. cerevisiae, multiplex flow cytometry, primary screen (AID 1873;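 active = GFP signal, as percent of the solvent control, above the screen mean plus 3 SD, about 149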); settings: S. cerevisiae LAP4-GFP expression, 3 h, at 10 µM, stronger effect = higher value
[5] = yeast AGP1-GFP level changes, GLN3 branch – cell-based, multiplex flow cytometry, S. cerevisiae, primary screen (AID 1887;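 active = GFP signal above the screen-wide mean plus 3 SD, that is over about 124.5% of the solvent control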;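 note: AGP1-GFP fusion strain of S. cerevisiae within a five-strain barcoded multiplex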); settings: 3 h, at 10 µM, stronger effect = higher value
[6] = reduced mouse 2C T cell binding to pMHC/ICAM-1 vesicles – MLPCN validation set, flow cytometry, LFA-1/ICAM-1 modulator project, pilot screen (AID 2523;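 active = response below a set limit, under 55% cells CD8-positive and vesicle-bound, and CD8 cells' 90th-percentile brightness under 279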;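 for vesicle binding response: mean PE anti-B7-1 fluorescence of CD8+ cells relative to row control; 100% = QL9-loaded vesicles with DMSO vehicle in the same plate row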); settings: 2C mouse CD8+ T cells, at 7 µM, stronger effect = lower value; double positive events: measured here: CD8+/vesicle+ event percentage
[7] = target: Integrin beta-1 (Homo sapiens) + Integrin alpha-4 (Homo sapiens) (UniProt P13612+P05556); assay: alpha4beta1 integrin LIBS antibody binding reduction – U937 cells, HUTS-21 mAb, flow cytometry, validation set, VLA-4 allosteric modulator project, pilot screen (AID 2674;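 active = inhibition above 50%, about 3 SD of the validation set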;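 note: antibody binding induced by the VLA-4 ligand LDV present at three times its Kd; 0% = LDV ligand with antibody and no compound and 100% = antibody without LDV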); settings: HUTS-21 LIBS mAb binding, at 6.7 µM, stronger effect = higher value, binding induced by LDV ligand
[8] = calorie-restriction mimetic ROS inhibitors, yeast – validation compound set, pilot screen (AID 2706;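 active = superoxide response below 65% of plate, a cut near 3 SD across the whole screen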;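 note: yeast exposed to compound for one week at 30 degrees C before staining; 100% = mean of all compound wells on the same plate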); settings: S. cerevisiae aging, superoxide DHE fluorescence; at 10 µM; stronger effect = lower value
[9] = target: Beta-adrenergic receptor kinase 1 (Homo sapiens) (UniProt P25098); assay: GRK2 binders displacing RNA aptamer, biochemical, validation, human GRK2, bead flow cytometry (AID 488806;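 active = aptamer binding inhibition above 30%, about 3 SD of noise from non-fluorescent compounds; inactive = inhibition at or below 30%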); settings: bead-bound GRK2, FAM-aptamer displacement, at 10 µM, stronger effect = higher value
[10] = target: Beta-2 adrenergic receptor (Homo sapiens) (UniProt P07550); assay: agonist-induced loss of surface beta2AR – cell-based, FAP fluorogen, flow cytometry, validation set, pilot screen (AID 504459;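 active = percent response above 42, roughly 3 SD of non-fluorescent test compounds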;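 note: agonist-driven loss of surface beta2AR via internalization measured by FAP dye flow cytometry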); settings: Am2.2-beta2AR cells, at 10 µM, stronger effect = higher value
[11] = target: AP-2 complex subunit beta (Homo sapiens) (UniProt P63010); assay: beta-arrestin/AP2 interaction blockers – biochemical, validation set, GST-AP2 beads, flow cytometry, pilot screen (AID 504541;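 active = inhibition above 54%, about 3 SD of non-fluorescent compounds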;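 note: AP2 carries R879A mutation and is captured from E. coli lysate; bead-bound FITC arrestin peptide fluorescence measuring arrestin peptide binding to AP2; 0% = DMSO wells and 100% = excess unlabeled arrestin peptide control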); settings: FITC arrestin peptide, at 10 µM, stronger effect = higher value, AP2 beta2 appendage fragment, R879A mutant
[12] = cytosolic pH regulators acting via V-ATPase – S. cerevisiae, pHLuorin, HTS validation (AID 504600); settings: V-ATPase proton transport, at 10 µM, stronger effect = higher value;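 note: plate controls were DMSO for no effect and reference compound for full effect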
[13] = tested on: anti-desmoglein-3 scFv antibody binding to human DSG3; assay: blockers of pathogenic pemphigus antibody–desmoglein-3 binding – biochemical, validation compound set, bead-based, flow cytometry, pilot screen (AID 588368;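 active = binding below the plate cutoff, the plate median minus 3 SD, with a reading above zero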;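 note: signal is the median channel fluorescence of bead-bound GFP antibody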); settings: Protein G beads, DSG3-Fc, scFv-GFP binding, at 10 µM, stronger effect = lower value
[14] = Nile Red efflux blockade in pump-expressing yeast – validation compound set, multiplex, phenotypic, pilot screen (AID 588506;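 active = efflux inhibition above 0.42, the validation set average plus 4 SD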;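 note: Nile Red retained in cells so higher fluorescence means more efflux inhibition; 0 = negative control wells and 1 = enniatin B 25 µM full block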); settings: S. cerevisiae pump-expressing triplex, Nile Red efflux flow cytometry; at 10 µM; stronger effect = higher value; the pumps come from Candida albicans
[15] = target: ATP-binding cassette sub-family B member 6 (Homo sapiens) (UniProt Q9NP58); assay: blockers of ABCB6-driven porphyrin uptake – K562-ABCB6 cells, flow cytometry, validation set, pilot screen (AID 588550;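 active = inhibition above the screen-wide mean plus 3 SD, about 51%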;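 note: 0% = DMSO wells and 100% = benzethonium chloride 70 µM positive control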); settings: K562-ABCB6 porphyrin accumulation, 1 h, at 10 µM, stronger effect = higher value
[16] = AML differentiation inducers, ER-HoxA9 marrow cells – cell-based, GFP/MAC1 double positive, flow cytometry, validation set, primary screen (AID 588685;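 active = differentiation response of at least 50%, scaled between solvent and reference control, from cells with both markers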;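 note: compound exposure lasts four days before antibody staining and flow analysis; 0% = DMSO wells and 100% = 5 µM fulvestrant positive control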); settings: stronger effect = higher value, normalized: vehicle 0, fulvestrant 100

Sequence of ATP-binding cassette sub-family B member 6 (Homo sapiens) (Q9NP58 whole entry, looked up): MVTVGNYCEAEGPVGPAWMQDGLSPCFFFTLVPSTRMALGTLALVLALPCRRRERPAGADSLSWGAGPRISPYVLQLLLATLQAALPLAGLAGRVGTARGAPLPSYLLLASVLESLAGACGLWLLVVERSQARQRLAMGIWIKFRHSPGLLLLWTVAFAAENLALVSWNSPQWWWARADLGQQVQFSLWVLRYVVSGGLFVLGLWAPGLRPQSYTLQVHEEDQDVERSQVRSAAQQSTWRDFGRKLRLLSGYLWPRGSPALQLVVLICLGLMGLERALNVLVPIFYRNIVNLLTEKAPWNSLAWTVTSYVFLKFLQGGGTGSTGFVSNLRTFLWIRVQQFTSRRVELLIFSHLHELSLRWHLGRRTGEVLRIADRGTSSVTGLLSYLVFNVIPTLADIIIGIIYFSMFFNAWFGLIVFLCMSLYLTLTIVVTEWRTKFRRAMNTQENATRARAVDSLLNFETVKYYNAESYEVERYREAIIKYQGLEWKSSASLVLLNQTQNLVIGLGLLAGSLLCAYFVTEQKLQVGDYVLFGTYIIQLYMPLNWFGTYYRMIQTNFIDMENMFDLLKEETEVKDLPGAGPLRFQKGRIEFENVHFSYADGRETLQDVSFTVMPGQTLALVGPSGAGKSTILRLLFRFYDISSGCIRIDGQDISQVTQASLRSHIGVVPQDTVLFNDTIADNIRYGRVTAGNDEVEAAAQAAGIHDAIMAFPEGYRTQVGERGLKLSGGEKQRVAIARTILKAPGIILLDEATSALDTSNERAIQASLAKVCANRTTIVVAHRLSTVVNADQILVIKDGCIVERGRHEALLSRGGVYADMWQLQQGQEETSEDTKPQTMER
Sequence of AP-2 complex subunit beta (Homo sapiens) (P63010 whole entry, looked up, the tested form may be a part, one chain of several): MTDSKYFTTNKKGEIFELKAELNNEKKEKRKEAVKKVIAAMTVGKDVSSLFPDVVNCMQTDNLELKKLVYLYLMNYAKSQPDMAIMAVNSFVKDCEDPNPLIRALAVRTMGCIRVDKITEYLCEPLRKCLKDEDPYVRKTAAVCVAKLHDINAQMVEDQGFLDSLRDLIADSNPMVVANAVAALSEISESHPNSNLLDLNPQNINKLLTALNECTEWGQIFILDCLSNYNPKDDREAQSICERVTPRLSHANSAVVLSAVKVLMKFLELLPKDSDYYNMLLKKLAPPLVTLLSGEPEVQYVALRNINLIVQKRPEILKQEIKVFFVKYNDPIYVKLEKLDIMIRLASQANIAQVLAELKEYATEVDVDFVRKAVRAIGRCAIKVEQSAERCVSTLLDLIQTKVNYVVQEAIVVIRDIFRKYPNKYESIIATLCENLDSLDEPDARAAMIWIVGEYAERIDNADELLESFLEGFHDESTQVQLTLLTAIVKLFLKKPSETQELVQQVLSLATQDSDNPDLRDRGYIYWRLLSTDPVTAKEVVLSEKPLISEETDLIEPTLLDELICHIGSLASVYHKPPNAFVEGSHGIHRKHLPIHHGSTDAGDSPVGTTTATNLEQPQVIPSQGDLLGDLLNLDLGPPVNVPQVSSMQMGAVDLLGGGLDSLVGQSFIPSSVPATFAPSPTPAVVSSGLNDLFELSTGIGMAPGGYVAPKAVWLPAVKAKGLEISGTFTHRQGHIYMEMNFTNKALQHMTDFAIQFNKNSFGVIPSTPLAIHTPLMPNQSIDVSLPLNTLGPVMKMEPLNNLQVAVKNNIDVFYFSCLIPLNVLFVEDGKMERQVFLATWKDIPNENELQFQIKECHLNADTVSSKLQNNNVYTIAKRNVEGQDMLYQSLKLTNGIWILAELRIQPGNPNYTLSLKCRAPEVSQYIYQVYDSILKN
Sequence of Beta-2 adrenergic receptor (Homo sapiens) (P07550 whole entry, looked up): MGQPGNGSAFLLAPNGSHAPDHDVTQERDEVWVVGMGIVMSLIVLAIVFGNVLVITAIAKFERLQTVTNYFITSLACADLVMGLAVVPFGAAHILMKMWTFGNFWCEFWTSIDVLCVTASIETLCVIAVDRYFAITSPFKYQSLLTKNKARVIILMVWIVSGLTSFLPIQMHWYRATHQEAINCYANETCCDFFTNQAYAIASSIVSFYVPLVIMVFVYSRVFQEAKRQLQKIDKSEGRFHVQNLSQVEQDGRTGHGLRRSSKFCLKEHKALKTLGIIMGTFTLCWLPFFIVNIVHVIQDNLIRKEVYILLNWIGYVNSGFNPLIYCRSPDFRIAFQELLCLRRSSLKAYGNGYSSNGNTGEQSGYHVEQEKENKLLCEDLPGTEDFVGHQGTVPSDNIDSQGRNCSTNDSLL
Sequence of Beta-adrenergic receptor kinase 1 (Homo sapiens) (P25098 whole entry, looked up): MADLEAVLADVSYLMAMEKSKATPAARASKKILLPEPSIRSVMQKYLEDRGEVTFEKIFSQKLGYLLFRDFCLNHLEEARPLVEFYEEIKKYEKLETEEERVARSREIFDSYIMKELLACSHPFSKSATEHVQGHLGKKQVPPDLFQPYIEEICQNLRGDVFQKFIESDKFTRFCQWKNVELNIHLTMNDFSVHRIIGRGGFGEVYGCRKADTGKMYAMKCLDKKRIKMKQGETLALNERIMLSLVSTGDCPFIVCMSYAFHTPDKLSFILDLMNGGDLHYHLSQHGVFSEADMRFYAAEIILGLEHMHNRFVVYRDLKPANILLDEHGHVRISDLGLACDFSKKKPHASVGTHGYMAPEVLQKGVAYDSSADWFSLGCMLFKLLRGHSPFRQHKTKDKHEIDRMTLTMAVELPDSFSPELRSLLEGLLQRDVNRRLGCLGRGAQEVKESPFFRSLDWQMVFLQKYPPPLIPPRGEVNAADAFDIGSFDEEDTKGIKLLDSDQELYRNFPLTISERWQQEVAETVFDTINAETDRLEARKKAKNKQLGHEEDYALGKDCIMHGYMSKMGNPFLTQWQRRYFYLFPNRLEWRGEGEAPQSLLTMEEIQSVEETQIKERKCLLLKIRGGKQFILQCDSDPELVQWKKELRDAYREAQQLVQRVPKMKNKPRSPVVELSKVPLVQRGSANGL
Sequence of Integrin beta-1 (Homo sapiens) + Integrin alpha-4 (Homo sapiens) (P05556 whole entry, looked up): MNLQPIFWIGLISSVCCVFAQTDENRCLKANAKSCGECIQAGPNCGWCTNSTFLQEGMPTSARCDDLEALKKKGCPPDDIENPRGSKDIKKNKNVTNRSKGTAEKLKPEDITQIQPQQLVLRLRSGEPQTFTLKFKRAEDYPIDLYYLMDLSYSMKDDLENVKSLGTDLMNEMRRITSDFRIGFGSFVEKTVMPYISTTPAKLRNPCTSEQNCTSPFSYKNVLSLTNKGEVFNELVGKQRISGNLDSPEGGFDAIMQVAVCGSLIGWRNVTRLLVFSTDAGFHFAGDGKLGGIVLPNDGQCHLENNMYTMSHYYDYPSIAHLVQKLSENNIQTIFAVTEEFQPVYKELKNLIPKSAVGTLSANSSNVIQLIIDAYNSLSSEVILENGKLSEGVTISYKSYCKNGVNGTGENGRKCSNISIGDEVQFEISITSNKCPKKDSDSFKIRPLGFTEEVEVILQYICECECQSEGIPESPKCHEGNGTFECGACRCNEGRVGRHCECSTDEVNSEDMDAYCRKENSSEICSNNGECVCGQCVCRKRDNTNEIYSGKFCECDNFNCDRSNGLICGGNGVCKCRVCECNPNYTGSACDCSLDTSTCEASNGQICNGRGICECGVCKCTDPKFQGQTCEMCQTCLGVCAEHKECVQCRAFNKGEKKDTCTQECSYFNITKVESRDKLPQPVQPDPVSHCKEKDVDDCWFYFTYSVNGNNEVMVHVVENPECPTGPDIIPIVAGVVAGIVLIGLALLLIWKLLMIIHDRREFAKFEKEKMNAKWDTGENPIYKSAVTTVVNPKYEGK
Sequence of Integrin beta-1 (Homo sapiens) + Integrin alpha-4 (Homo sapiens) (P13612 whole entry, looked up): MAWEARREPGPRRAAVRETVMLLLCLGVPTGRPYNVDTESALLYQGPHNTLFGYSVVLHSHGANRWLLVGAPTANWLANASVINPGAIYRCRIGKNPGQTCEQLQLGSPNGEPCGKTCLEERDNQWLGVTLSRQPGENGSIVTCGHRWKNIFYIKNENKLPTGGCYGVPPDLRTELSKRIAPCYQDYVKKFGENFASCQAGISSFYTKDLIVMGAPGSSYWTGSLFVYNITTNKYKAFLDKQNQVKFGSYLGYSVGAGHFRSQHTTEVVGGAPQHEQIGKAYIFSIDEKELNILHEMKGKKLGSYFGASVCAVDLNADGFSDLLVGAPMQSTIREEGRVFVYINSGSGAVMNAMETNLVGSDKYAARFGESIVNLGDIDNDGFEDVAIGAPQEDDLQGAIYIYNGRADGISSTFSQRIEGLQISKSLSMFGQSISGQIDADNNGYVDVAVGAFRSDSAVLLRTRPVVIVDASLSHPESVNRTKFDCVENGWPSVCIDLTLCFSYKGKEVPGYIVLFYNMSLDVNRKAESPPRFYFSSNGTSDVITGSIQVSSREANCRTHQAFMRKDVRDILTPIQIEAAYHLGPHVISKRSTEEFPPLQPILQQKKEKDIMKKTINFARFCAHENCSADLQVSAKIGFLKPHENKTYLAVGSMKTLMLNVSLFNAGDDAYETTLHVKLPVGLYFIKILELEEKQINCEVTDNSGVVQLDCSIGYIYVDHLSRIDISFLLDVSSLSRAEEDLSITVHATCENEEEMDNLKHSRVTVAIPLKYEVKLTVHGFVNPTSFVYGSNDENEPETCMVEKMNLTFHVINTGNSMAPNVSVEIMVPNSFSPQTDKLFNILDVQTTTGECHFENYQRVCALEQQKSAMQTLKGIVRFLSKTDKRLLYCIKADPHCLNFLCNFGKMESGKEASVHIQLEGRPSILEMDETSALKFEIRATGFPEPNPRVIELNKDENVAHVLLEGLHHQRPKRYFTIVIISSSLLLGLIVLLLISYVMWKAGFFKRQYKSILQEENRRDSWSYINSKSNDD

| Compound | percent of DMSO control GFP [1] | GFP response vs DMSO [2] | percent response of DMSO control [3] | GFP response vs DMSO [4] | GFP response, % of DMSO [5] | double positive events [6] [%] | vesicle binding response [6] | inhibition [7] | superoxide response (% of plate) [8] | aptamer binding inhibition [9] | response [10] | inhibition [11] | response [12] | binding (% of control) [13] | efflux inhibition (fraction of control) [14] | inhibition [15] | differentiation response [16] |
| --- | --- | --- | --- | --- | --- | --- | --- | --- | --- | --- | --- | --- | --- | --- | --- | --- | --- |
| COC(=O)C1=C(C)N(C)C(=S)NC1c1ccc(Cl)cc1 (stereo not drawn) | 99.8% (inactive) | 95.6% (inactive) | 98.6% (inactive) | 98% (inactive) | 88.8% (inactive) | 63 | 138% (inactive) | -2.43% (inactive) | 99.9% (inactive) | 3% (inactive) | -27.7% (inactive) | 0.15% (inactive) | 0.83% (inactive) | 97.9% (inactive) | -0.04 (inactive) | 7% (inactive) | -10.4% (inactive) |
| O=CNC1CCCc2c1[nH]c1ccc(Cl)cc21 (stereo not drawn) | 101% (inactive) | 96.2% (inactive) | 100% (inactive) | 89.4% (inactive) | 98.3% (inactive) | 64.4 | 173% (inactive) | -5.64% (inactive) | 113% (inactive) | 2% (inactive) | 3.11% (inactive) | -3.47% (inactive) | 0.49% (inactive) | 95.9% (inactive) | -0.04 (inactive) | -3% (inactive) | 8.06% (inactive) |
| COc1ccc(NC(=O)N2CCCCC2c2cccnc2)cc1 (stereo not drawn) | 98.9% (inactive) | 105% (inactive) | 99% (inactive) | 109% (inactive) | 105% (inactive) | 59.7 | 454% (inactive) | 7.4% (inactive) | 116% (inactive) | 7% (inactive) | -25.6% (inactive) | 0.21% (inactive) | 3.03% (inactive) | 103% (inactive) | 0 (inactive) | -2% (inactive) | -18.8% (inactive) |
| OC(C#CCN1CCCC1)(c1ccccc1)c1cccnc1 (stereo not drawn) | 98.9% (inactive) | 101% (inactive) | 98.3% (inactive) | 103% (inactive) | 107% (inactive) | 60.3 | 166% (inactive) | 11.7% (inactive) | 83.2% (inactive) | 6% (inactive) | -14.6% (inactive) | -2.57% (inactive) | 1.86% (inactive) | 108% (inactive) | -0.09 (inactive) | -14% (inactive) | 14.7% (inactive) |
| CC(C)C(=O)Nc1cccnc1 | 103% (inactive) | 99.6% (inactive) | 99.6% (inactive) | 115% (inactive) | 106% (inactive) | 68.8 | 294% (inactive) | 21.4% (inactive) | 85.9% (inactive) | 4% (inactive) | 0.35% (inactive) | -1.65% (inactive) | 4.74% (inactive) | 99.3% (inactive) | -0.13 (inactive) | -4% (inactive) | 0% (inactive) |
| O=C(c1ccco1)N(CCC(c1ccccc1)c1ccco1)Cc1ccco1 (stereo not drawn) | 103% (inactive) | 95.2% (inactive) | 106% (inactive) | 99.9% (inactive) | 104% (inactive) | 80 | 8050% (inactive) | -1.79% (inactive) | 104% (inactive) | 5% (inactive) | 6.76% (inactive) | 3.27% (inactive) | -0.61% (inactive) | 99.7% (inactive) | 0.15 (inactive) | -3% (inactive) | -13.6% (inactive) |
| CC12CCCCN1CCCc1c2[nH]c2ccccc12 (stereo not drawn) | 99.6% (inactive) | 105% (inactive) | 115% (inactive) | 82.8% (inactive) | 99.5% (inactive) | 61.3 | 149% (inactive) | -22.2% (inactive) | 99.9% (inactive) | -6% (inactive) | 8.33% (inactive) | 3.51% (inactive) | 0.15% (inactive) | 112% (inactive) | -0.2 (inactive) | -49% (inactive) | 11% (inactive) |
| CN1CCCN=C1COC(=O)C(O)(c1ccccc1)C1CCCCC1 (stereo not drawn) | 103% (inactive) | 107% (inactive) | 93.1% (inactive) | 92.7% (inactive) | 96.5% (inactive) | 64 | 205% (inactive) | 7.85% (inactive) | 98.5% (inactive) | 6% (inactive) | 3.5% (inactive) | 12.1% (inactive) | 4.32% (inactive) | 91.9% (inactive) | -0.14 (inactive) | -5% (inactive) | 5.13% (inactive) |
| COc1ccc(C=O)c(OC)c1 | 100% (inactive) | 98.6% (inactive) | 99% (inactive) | 99.5% (inactive) | 104% (inactive) | 60.9 | 188% (inactive) | 26.1% (inactive) | 93.3% (inactive) | 1% (inactive) | -22.1% (inactive) | 62.3% (active) | -1.57% (inactive) | 101% (inactive) | 0.08 (inactive) | -6% (inactive) | -9.91% (inactive) |
